L3MBTL1 inh: qHTS Assay for the Inhibitors of L3MBTL1 | AlphaScreen L3MBTL1–H3K9me1 peptide binding | Potency, µM (top dose mostly 57.1 µM), actives largely listed as inhibitors | hit rate 0.66% among 230,000; also: nearly all actives have a fitted effect of over 60% in size
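AlphaScreen proximity signal between nickel-chelate acceptor and streptavidin donor beads (final 10 ug/mL) reports binding of 50 nM L3MBTL1 to 75 nM biotin-H3 K9me1 peptide; complex incubated with compounds 30 min at room temperature; cefsulodin titration as control.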
JMJD2A Tudor inh: qHTS Assay for Inhibitors of JMJD2A-Tudor Domain; hit rate 4.4% among 390,000; AlphaScreen JMJD2A-Tudor / H3K4me3 peptide binding; Potency, µM (highest dose often 114 µM), hits mostly inhibitors; Lysine-specific demethylase 4A (Homo sapiens), O75164; also: nearly all actives have a fitted effect of over 50% in size
BAZ2B inh: qHTS Assay for Inhibitors of BAZ2B | Bromodomain adjacent to zinc finger domain protein 2B (Homo sapiens), Q9UIF8 | AlphaScreen BAZ2B-H3K14Ac peptide displacement | Potency, µM (top dose mostly 114 µM), actives largely listed as inhibitors | hit rate 4.4% among 360,000; also: nearly all actives have a fitted effect of over 60% in size
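Multi-concentration screen (max 110 uM) measuring displacement of acetylated histone H3 peptide from BAZ2B by AlphaScreen, using 50 nM protein, 50 nM peptide and 10 ug/mL streptavidin donor plus Ni-chelate acceptor beads.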
G9a inh: qHTS Assay for Inhibitors of Histone Lysine Methyltransferase G9a | Histone-lysine N-methyltransferase EHMT2 (Homo sapiens), Q96KQ7 | hit rate 8.8% among 350,000 | G9a H3K9 monomethylation, AlphaScreen, 2 h | Potency, µM (top dose mostly 102 µM), usual class: inhibitors; also: nearly all actives have a fitted effect of over 75% in size
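Quantitative HTS format: methyltransferase activity on a biotin-tagged H3K9 peptide is measured by AlphaScreen, using a rabbit anti-monomethyl-H3K9 antibody with streptavidin donor and anti-IgG acceptor beads. Final levels are 20 nM enzyme, 500 nM peptide, 20 uM SAM; 2 h RT.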
HP1b chromo inh: HTS for Inhibitors of HP1-beta Chromodomain Interactions with Methylated Histone Tails; AlphaScreen HP1-beta / biotin-H3K9me3 peptide binding; Chromobox protein homolog 1 (Homo sapiens), P83916; AID 540317, 2011; Potency, µM (titrated, usually from 114 µM), hits mostly inhibitors; hit rate 0.56% among 390,000; also: nearly all actives have a fitted effect of over 70% in size
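AlphaScreen: HP1-beta (50 nM) preformed 30 min with biotin-H3(1-18)K9me3 peptide (50 nM) in PBS pH 7.4, 0.01% Tween-20. Compound added for 30 min at RT, then streptavidin donor/nickel chelate acceptor beads (10 ug/mL) for 30 min.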
Hits are given with their value; . = inactive; ? = inconclusive; / = not tested or not shown; ! = not confirmed by another sample; [ ] = remark or other dose. This is a sample that favours compounds with a hit; in the whole collection about 11% have one here. Calls follow the shape of the dose curve; as a rule, active = well fitted inhibition curve with a large enough effect; inconclusive = small, poorly fitted or top-dose-only effect; inactive = no such curve, though single readings can be large or run the other way.

SMILES	L3MBTL1 inh	JMJD2A Tudor inh	BAZ2B inh	G9a inh	HP1b chromo inh
O=C(NCCc1ccc(Cl)cc1)C1CCN(S(=O)(=O)c2ccc(-n3cnnn3)cc2)CC1	.	79µM	.	.	.
O=C1C(O)=C(O)C(=O)C(O)=C1O	/	/	/	6.3µM!	/
CCC(=O)Nc1ccc(-c2nnc(SCC(=O)NCC3CCCO3)n2C)cc1 (configuration not stated)	.	.	.	8.91µM	.
CCOC(=O)c1c(N=CN(C)C)c2cc([N+](=O)[O-])cnc2n1C	.	.	.	?	.
Cc1ccc(C)c(/C(O)=C2/C(=O)C(=O)N(CCN3CCOCC3)C2c2ccc(C)o2)c1 (configuration not stated)	.	?	.	14µM	.
CCOC(=O)c1[nH]cnc1C(=O)Nc1ccncc1	/	28.2µM	50.1µM	?	.
COC(=O)Cc1[nH]n(-c2ccccc2)c(=O)c1C(C)=Nc1ccccc1	.	.	.	50.1µM	.
COc1cc(CNn2c(C)n[nH]c2=S)cc(Br)c1OCC(=O)NC(C)(C)C	.	?	.	4µM	.
CC(C)(CNc1ccc(C(F)(F)F)cc1[N+](=O)[O-])N1CCOCC1	/	?	?	71µM	.
O=C(O)Cc1ccc(NC(=S)NCc2ccco2)cc1	.	.	.	.	.
O=C(Cn1c(=O)n(-c2ccccc2)c(=O)c2ccc(C(=O)NCc3ccc4c(c3)OCO4)cc21)Nc1ccc(Br)cc1F	/	.	/	.	.
c1ccc(CNCC2COc3ccccc3O2)cc1 (configuration not stated)	.	.	.	.	.
COc1ccc(N2CCN(C(CNS(=O)(=O)c3ccc4c(c3)OCCO4)c3ccco3)CC2)cc1 (configuration not stated)	.	?	?	7.9µM	?
O=C(Cc1n[nH]c(=O)c2ccccc12)Nc1cc(Cl)ccc1-n1cncn1	.	.	.	.	.
COc1ccc2c(c1)cc1c(=O)n(CC(=O)NC3CC3)nc(C)n12	/	.	.	.	.
Cc1cc(Cl)cc(Br)c1OCCCCn1cncn1	.[11.4 µM]	3.5µM	50µM	?	?
CCCC[C@]12Cc3cc(OC)c(OC)cc3C(O1)c1c(cc(-c3ccccc3)oc1=O)O2	/	/	.[22.9 µM]	/	/
CC1CCCC(NC(=O)CSc2ccc(F)cc2)C1C (configuration not stated)	?	.	.	.	.
COc1ccc(NC(=O)c2cc3c(=O)n(Cc4ccco4)ccc3nc2C)cc1	/	.	.	.	.
c1ccc(Cc2nnc3sc(-c4ccc5c(c4)OCCO5)nn23)cc1	.	.	.	10µM	.
CC(=O)c1ccccc1OCC(O)Cn1c(CO)nc2ccccc21 (configuration not stated)	/	.	.	.	.
COc1ncc2nc(-c3ccccc3)c(=O)n(CCC#N)c2n1	/	/	/	.[0.501 µM]	/
Cc1ccc(C(=O)Nc2cccc(C(F)(F)F)c2)cc1NC(=O)c1csc(-c2ccncc2)n1	/	.	.	.	.
Cc1ccc(Cl)cc1N1CCN(C(=O)c2cccn2-c2nnc(N3CCCC3)s2)CC1	/	.	.	.	.
CCOC(=O)c1c(C)[nH]c(C(=O)N2CCN(c3ccc(OC)cc3)CC2)c1C	.	?	40µM	45µM	.
Cc1ccc2oc(=O)c3cnn(CC(=O)N4CCN(c5cccc(C(F)(F)F)c5)CC4)c3c2c1	/	.	.	.	.

High-throughput results from PubChem.
